# From PubChem BioAssay AID1159580 (chemical genetic matrix, 2015)
# Where “and” joins values, the source holds several entries; their conditions need not be identical. Equal values may be shown once. In all, about 5,500 compounds went through this assay and about 2,000 (36%) were called active. Inconclusive results (about 18%) are left out. Some of the results follow. A number with no mark means an inactive call. Rule as the data show it: active = normalized growth mostly below about 0.91 (no sharp cut-off); inconclusive = no clear call, values can overlap the other calls; inactive = mostly above about 0.92.
# Assay: chemical genetic growth profiling, strain panel (AID 1159580);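 also: tested at 20 µM; growth read once vehicle control cultures reached saturation at 30 °C; 1 = growth at the plate median or of vehicle wells; lower values mean less growth of the strain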
# Conditions: S. cerevisiae deletion strains, growth OD
structure (smiles),measurement,setting,value
C=C1c2c(Cl)ccc(O)c2C(O)=C2C(=O)[C@]3(O)C(O)=C(C(N)=O)C(=O)[C@@H](N(C)C)[C@@H]3[C@@H](O)[C@H]12,normalized growth,"locus YAL013W, strain DEP1, active compounds read low",0.972
same,normalized growth,"locus YAL021C, strain ccr4, active compounds read low",0.964
same,normalized growth,"locus YAL026C, strain drs2, active compounds read low",0.934
same,normalized growth,"locus YAL030W, strain snc1, active compounds read low",0.981
same,normalized growth,"locus YBL061C, strain skt5, active compounds read low",0.976
same,normalized growth,"locus YBR009C, strain hhf1, active compounds read low",0.958
same,normalized growth,"locus YBR021W, strain FUR4, active compounds read low",0.914
same,normalized growth,"locus YBR023C, strain chs3, active compounds read low",0.966
same,normalized growth,"locus YBR171W, strain sec66, active compounds read low",0.999
same,normalized growth,"locus YBR229C, strain ROT2, active compounds read low",0.977
same,normalized growth,"locus YBR231C, strain swc5, active compounds read low",0.978
same,normalized growth,"locus YBR279W, strain paf1, active compounds read low",0.956
same,normalized growth,"locus YCL011C, strain gbp2, active compounds read low",0.935
same,normalized growth,"locus YCL016C, strain dcc1, active compounds read low",0.936
same,normalized growth,"locus YCL029C, strain bik1, active compounds read low",0.948
same,normalized growth,"locus YCL061C, strain MRC1, active compounds read low",0.954
same,normalized growth,"locus YCL069W, strain vba3, active compounds read low",0.977
same,normalized growth,"locus YCR088W, strain abp1, active compounds read low",0.981
same,normalized growth,"locus YDL005C, strain med2, active compounds read low",0.99
same,normalized growth,"locus YDL035C, strain GPR1, active compounds read low",0.954
same,normalized growth,"locus YDL040C, strain nat1, active compounds read low",0.993
same,normalized growth,"locus YDL074C, strain BRE1, active compounds read low",0.946
same,normalized growth,"locus YDL101C, strain DUN1, active compounds read low",0.965
same,normalized growth,"locus YDL134C, strain PPH21, active compounds read low",0.909
same,normalized growth,"locus YDL185W, strain tfp1, active compounds read low",0.961
same,normalized growth,"locus YDL192W, strain arf1, active compounds read low",0.95
same,normalized growth,"locus YDR001C, strain nth1, active compounds read low",0.973
same,normalized growth,"locus YDR069C, strain doa4, active compounds read low",0.965
same,normalized growth,"locus YDR101C, strain arx1, active compounds read low",0.961
same,normalized growth,"locus YDR137W, strain rgp1, active compounds read low",0.977
same,normalized growth,"locus YDR150W, strain NUM1, active compounds read low",0.98
same,normalized growth,"locus YDR159W, strain sac3, active compounds read low",0.966
same,normalized growth,"locus YDR162C, strain NBP2, active compounds read low",0.945
same,normalized growth,"locus YDR195W, strain ref2",1.01
same,normalized growth,"locus YDR297W, strain sur2, active compounds read low",0.981
same,normalized growth,"locus YDR318W, strain mcm21, active compounds read low",0.947
same,normalized growth,"locus YDR334W, strain swr1, active compounds read low",0.949
same,normalized growth,"locus YDR335W, strain msn5, active compounds read low",0.967
same,normalized growth,"locus YDR388W, active compounds read low",0.986
same,normalized growth,"locus YDR392W, strain spt3, active compounds read low",0.849
same,normalized growth,"locus YDR502C, strain sam2, active compounds read low",0.98
same,normalized growth,"locus YEL003W, strain gim4, active compounds read low",0.967
same,normalized growth,"locus YEL037C, strain rad23, active compounds read low",0.962
same,normalized growth,"locus YEL061C, strain CIN8 (second series), active compounds read low",0.974
same,normalized growth,"locus YEL061C, strain CIN8, active compounds read low",0.976
same,normalized growth,"locus YER015W, strain faa2, active compounds read low",0.912 (active)
same,normalized growth,"locus YER016W, strain bim1, active compounds read low",0.964
same,normalized growth,"locus YER110C, active compounds read low",0.989
same,normalized growth,"locus YER111C, strain swi4, active compounds read low",0.949
same,normalized growth,"locus YER155C, strain BEM2 (second series), active compounds read low",0.947
same,normalized growth,"locus YER155C, strain BEM2, active compounds read low",0.992
same,normalized growth,"locus YER167W, strain BCK2, active compounds read low",0.962
same,normalized growth,"locus YFR010W, strain ubp6, active compounds read low",0.958
same,normalized growth,"locus YGL078C, strain dbp3, active compounds read low",0.964
same,normalized growth,"locus YGL086W, strain mad1, active compounds read low",0.964
same,normalized growth,"locus YGL167C, strain pmr1, active compounds read low",0.971
same,normalized growth,"locus YGL173C, strain kem1, active compounds read low",0.983
same,normalized growth,"locus YGL227W, strain vid30, active compounds read low",0.997
same,normalized growth,"locus YGL240W, strain doc1, active compounds read low",1.01
same,normalized growth,"locus YGL248W, strain PDE1, active compounds read low",0.916
same,normalized growth,"locus YGL253W, strain hxk2, active compounds read low",0.968
same,normalized growth,"locus YGR078C, strain PAC10, active compounds read low",0.882
same,normalized growth,"locus YGR135W, strain pre9, active compounds read low",0.94
same,normalized growth,"locus YGR229C, strain SMI1, active compounds read low",0.957
same,normalized growth,"locus YGR252W, strain gcn5, active compounds read low",0.967
same,normalized growth,"locus YHR013C, strain ard1, active compounds read low",0.975
same,normalized growth,"locus YHR027C, strain rpn1, active compounds read low",0.962
same,normalized growth,"locus YHR030C, strain SLT2, active compounds read low",0.969 and 0.993
same,normalized growth,"locus YHR079C, strain IRE1 (second series), active compounds read low",0.961
same,normalized growth,"locus YHR079C, strain IRE1, active compounds read low",0.985
same,normalized growth,"locus YHR094C, strain hxt1, active compounds read low",0.974
same,normalized growth,"locus YHR129C, strain ARP1, active compounds read low",0.958
same,normalized growth,"locus YHR142W, strain chs7, active compounds read low",0.981
same,normalized growth,"locus YHR200W, strain rpn10, active compounds read low",0.952
same,normalized growth,"locus YIL066C, strain RNR3, active compounds read low",0.915
same,normalized growth,"locus YIL073C, strain SPO22, active compounds read low",0.952
same,normalized growth,"locus YIL125W, strain kgd1, active compounds read low",0.98
same,normalized growth,"locus YIR030C, strain dcg1, active compounds read low",0.98
same,normalized growth,"locus YJL092W, strain hpr5, active compounds read low",0.966
same,normalized growth,"locus YJL095W, strain BCK1 (second series), active compounds read low",0.976
same,normalized growth,"locus YJL095W, strain BCK1, active compounds read low",0.898 and 0.992
same,normalized growth,"locus YJL115W, strain asf1, active compounds read low",0.979
same,normalized growth,"locus YJL129C, strain trk1, active compounds read low",1.01
same,normalized growth,"locus YJL134W, strain LCB3, active compounds read low",0.98
same,normalized growth,"locus YJL154C, strain vps35, active compounds read low",0.985
same,normalized growth,"locus YJL164C, strain tpk1, active compounds read low",0.928
same,normalized growth,"locus YJL166W, strain qcr8, active compounds read low",0.976
same,normalized growth,"locus YJL168C, strain set2, active compounds read low",0.974
same,normalized growth,"locus YJL187C, strain SWE1 (second series), active compounds read low",0.885
same,normalized growth,"locus YJR043C, strain POL32, active compounds read low",0.879
same,normalized growth,"locus YJR066W, strain TOR1, active compounds read low",0.951
